# Legend:
# Assay in all cases: DAPPL (digital affinity profiling via proximity ligation, sequencing); 10 mM Tris-HCl pH 7.5, 50 mM NaCl, 1 mM DTT, 4% glycerol, room temperature, 30 min; GST-TFs on glutathione beads, 16-mer random dsDNA library, 0.1% formaldehyde crosslink after washing; high values mean tight binding
# FLI1 = biological target: T1, FLI1 (Homo sapiens, UniProt Q01543 1-452); details: protein: recombinant; tags: N-terminal GST; dsDNA, one strand shown
# T1 sequence: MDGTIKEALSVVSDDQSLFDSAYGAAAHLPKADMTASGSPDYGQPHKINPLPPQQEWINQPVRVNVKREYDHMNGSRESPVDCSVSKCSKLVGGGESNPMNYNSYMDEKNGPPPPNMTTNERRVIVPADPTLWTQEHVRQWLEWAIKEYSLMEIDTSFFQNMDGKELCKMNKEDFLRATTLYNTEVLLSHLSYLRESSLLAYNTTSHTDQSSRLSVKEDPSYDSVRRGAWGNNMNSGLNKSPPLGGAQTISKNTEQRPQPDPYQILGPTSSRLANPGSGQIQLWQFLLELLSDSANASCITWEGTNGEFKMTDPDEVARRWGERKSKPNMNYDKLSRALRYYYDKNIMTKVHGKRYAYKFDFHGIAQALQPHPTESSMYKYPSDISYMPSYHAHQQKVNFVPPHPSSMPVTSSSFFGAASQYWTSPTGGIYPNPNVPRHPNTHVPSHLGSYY
# Summary of the method: (§1)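 Binding signal is each hexamer's read frequency for a factor divided by its frequency in the tag-only sample. The factors were GST-fused human transcription factors from yeast, captured on glutathione beads, DNA-barcoded and pooled with that sample. Pools were incubated with 200 nmole of a random double-stranded 16-mer DNA library in Tris/NaCl/DTT/glycerol buffer at room temperature for 30 min, then washed, crosslinked with 0.1% formaldehyde, proximity-ligated with BsaI/T4 ligase (1 h, 37 °C), PCR-amplified and sequenced on an Illumina NextSeq500.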
# ELK1 = biological target: T2, ELK1 (Homo sapiens, UniProt P19419 1-428); details: protein: recombinant; tags: N-terminal GST; dsDNA, one strand shown
# T2 sequence: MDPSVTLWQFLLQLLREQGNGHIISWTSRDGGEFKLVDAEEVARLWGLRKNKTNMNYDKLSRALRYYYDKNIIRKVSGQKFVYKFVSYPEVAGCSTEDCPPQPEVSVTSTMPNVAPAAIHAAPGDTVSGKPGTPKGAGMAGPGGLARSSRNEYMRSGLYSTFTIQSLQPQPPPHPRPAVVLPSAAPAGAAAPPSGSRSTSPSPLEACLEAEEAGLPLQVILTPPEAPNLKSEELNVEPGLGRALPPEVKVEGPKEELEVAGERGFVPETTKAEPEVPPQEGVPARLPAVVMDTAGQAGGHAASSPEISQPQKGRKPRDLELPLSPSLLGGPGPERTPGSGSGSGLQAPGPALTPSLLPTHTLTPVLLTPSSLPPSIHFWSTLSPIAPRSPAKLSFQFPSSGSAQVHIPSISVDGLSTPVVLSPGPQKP
# Summary of the method: as §1
# GABPA = biological target: T3, GABPA (Homo sapiens, UniProt Q06546 1-454); details: protein: recombinant; tags: N-terminal GST; dsDNA, one strand shown
# T3 sequence: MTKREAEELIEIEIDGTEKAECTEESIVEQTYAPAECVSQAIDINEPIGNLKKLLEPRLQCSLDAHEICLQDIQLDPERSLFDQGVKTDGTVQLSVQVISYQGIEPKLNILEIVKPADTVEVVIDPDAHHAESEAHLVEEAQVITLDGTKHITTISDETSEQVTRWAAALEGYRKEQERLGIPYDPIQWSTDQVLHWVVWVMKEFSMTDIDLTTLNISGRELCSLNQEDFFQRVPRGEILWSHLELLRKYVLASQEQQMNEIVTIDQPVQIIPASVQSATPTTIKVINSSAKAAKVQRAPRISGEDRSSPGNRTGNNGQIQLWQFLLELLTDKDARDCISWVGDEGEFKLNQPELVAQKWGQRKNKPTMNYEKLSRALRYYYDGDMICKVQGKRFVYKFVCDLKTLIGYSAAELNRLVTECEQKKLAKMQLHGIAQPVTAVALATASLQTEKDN
# Summary of the method: as §1
# ERG = biological target: T4, ERG (Homo sapiens, UniProt P11308 1-479); details: protein: recombinant; tags: N-terminal GST; dsDNA, one strand shown
# T4 sequence: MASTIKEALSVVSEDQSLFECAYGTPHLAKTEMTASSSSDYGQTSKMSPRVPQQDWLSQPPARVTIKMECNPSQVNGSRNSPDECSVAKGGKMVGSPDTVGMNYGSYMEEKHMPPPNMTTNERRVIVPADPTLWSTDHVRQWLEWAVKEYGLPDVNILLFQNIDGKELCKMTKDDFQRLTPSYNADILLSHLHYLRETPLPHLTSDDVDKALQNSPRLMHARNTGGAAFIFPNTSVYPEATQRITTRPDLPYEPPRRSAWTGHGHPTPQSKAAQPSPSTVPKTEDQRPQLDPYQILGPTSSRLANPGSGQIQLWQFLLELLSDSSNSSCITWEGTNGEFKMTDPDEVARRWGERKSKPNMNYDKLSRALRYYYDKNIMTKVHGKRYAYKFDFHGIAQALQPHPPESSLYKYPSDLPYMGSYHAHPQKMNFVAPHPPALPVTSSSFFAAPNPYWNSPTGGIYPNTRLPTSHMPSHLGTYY
# Summary of the method: as §1
# ELF1 = ELF1 (Homo sapiens, UniProt P32519 1-619); details: protein: recombinant; tags: N-terminal GST; dsDNA, one strand shown
# Sequence of ELF1 (P32519 whole entry): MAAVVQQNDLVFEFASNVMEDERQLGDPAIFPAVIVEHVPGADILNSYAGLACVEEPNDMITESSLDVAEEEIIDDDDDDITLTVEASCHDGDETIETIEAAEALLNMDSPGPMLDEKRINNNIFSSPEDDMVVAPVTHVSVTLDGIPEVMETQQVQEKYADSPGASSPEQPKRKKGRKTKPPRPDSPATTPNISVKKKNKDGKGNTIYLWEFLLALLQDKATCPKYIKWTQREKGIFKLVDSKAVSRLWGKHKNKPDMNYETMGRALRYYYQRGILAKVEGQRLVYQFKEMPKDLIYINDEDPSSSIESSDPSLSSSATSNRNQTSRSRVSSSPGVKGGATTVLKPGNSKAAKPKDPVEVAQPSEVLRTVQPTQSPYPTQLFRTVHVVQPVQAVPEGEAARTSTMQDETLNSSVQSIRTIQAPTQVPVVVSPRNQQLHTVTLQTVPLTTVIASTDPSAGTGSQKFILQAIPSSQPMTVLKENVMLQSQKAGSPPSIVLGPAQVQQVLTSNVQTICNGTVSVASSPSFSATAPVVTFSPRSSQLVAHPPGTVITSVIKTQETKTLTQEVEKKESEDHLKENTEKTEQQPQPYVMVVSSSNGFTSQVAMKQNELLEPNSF
# Summary of the method: as §1
# EHF = biological target: T5, EHF (Homo sapiens, UniProt Q9NZC4 1-300); details: protein: recombinant; tags: N-terminal GST; dsDNA, one strand shown
# T5 sequence: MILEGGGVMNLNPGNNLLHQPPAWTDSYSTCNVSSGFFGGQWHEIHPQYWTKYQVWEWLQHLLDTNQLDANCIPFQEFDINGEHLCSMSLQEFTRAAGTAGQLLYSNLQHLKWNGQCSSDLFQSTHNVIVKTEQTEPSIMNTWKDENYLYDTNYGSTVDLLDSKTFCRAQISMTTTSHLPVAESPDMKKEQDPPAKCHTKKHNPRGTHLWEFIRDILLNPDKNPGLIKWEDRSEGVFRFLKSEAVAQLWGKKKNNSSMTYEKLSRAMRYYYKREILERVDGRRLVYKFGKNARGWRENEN
# Summary of the method: as §1
# SPI1 = SPI1 (Homo sapiens, UniProt P17947 1-270); details: protein: recombinant; tags: N-terminal GST; dsDNA, one strand shown
# Summary of the method: as §1
# SPIB = SPIB (Homo sapiens, UniProt Q01892 1-262); details: protein: recombinant; tags: N-terminal GST; dsDNA, one strand shown
# Sequence of SPIB (Q01892 whole entry): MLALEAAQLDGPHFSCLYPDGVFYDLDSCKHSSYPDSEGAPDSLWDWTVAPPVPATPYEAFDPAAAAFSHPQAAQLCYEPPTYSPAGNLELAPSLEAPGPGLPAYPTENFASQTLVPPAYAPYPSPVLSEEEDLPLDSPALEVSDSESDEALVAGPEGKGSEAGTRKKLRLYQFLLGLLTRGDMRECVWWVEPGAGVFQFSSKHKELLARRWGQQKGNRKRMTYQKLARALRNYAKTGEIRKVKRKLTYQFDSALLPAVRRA
# Summary of the method: as §1
# ELK3 = biological target: T6, ELK3 (Homo sapiens, UniProt P41970 1-407); details: protein: recombinant; tags: N-terminal GST; dsDNA, one strand shown
# T6 sequence: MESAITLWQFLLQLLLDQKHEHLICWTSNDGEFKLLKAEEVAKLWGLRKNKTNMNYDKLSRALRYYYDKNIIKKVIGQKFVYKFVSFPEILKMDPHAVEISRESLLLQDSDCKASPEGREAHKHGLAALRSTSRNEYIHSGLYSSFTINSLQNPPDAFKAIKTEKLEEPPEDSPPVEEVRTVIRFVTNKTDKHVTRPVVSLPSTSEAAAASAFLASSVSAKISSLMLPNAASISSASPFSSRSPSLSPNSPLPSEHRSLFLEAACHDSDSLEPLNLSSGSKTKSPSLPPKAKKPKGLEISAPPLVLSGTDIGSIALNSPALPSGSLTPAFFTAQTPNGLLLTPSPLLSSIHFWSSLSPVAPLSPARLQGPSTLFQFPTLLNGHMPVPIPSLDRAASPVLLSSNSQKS
# Summary of the method: as §1
# FEV = biological target: T7, FEV (Homo sapiens, UniProt Q99581 1-238); details: protein: recombinant; tags: N-terminal GST; dsDNA, one strand shown
# T7 sequence: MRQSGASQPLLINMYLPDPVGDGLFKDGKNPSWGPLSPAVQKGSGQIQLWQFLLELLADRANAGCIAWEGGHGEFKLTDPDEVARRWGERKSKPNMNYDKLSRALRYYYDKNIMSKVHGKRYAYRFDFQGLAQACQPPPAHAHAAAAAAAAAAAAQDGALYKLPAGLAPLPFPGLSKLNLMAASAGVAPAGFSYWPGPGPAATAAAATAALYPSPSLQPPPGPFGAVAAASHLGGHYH
# Summary of the method: as §1
# ETV5 = ETV5 (Homo sapiens, UniProt P41161 1-510); details: protein: recombinant; tags: N-terminal GST; dsDNA, one strand shown
# Sequence of ETV5 (P41161 whole entry): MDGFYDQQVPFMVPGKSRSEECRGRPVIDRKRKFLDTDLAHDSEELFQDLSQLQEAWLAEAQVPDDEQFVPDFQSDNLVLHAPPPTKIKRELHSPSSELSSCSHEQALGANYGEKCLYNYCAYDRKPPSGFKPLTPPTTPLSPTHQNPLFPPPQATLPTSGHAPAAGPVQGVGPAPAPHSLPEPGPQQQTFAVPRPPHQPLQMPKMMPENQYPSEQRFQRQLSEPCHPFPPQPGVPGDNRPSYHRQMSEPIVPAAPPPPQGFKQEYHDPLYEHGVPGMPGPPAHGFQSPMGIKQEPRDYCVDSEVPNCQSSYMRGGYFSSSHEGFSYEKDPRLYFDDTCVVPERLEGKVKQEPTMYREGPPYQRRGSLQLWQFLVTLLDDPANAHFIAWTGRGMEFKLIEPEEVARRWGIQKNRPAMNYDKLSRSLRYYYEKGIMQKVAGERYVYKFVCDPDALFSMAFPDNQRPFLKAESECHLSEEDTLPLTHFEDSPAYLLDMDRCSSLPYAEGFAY
# Summary of the method: as §1
# HSF1 = HSF1 (Homo sapiens, UniProt Q00613 1-529); details: protein: recombinant; tags: N-terminal GST; chain copies: 3; dsDNA, one strand shown
# Sequence of HSF1 (Q00613 whole entry): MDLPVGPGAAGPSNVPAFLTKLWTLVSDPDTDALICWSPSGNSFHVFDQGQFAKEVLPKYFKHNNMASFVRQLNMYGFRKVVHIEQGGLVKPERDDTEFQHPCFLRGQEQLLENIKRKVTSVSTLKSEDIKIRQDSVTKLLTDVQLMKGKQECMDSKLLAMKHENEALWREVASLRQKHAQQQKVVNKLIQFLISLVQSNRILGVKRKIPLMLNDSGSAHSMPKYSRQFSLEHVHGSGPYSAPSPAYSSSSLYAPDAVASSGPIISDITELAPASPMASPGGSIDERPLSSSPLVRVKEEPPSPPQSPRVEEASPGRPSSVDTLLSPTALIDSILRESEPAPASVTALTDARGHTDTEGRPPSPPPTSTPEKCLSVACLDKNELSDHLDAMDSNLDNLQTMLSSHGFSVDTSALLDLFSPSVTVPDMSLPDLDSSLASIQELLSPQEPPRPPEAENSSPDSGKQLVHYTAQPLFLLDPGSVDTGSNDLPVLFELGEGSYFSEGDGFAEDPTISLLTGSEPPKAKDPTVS
# Summary of the method: as §1
# SPIC = biological target: T8, SPIC (Homo sapiens, UniProt Q8N5J4 1-248); details: protein: recombinant; tags: N-terminal GST; dsDNA, one strand shown
# T8 sequence: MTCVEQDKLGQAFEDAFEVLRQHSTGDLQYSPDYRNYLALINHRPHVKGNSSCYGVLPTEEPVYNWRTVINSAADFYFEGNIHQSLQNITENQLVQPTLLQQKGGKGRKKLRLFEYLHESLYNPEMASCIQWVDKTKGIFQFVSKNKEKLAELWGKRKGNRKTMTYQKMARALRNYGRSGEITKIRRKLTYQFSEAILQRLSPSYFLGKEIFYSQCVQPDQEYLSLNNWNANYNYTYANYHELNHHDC
# Summary of the method: as §1
# ELF4 = ELF4 (Homo sapiens, UniProt Q99607 1-663); details: protein: recombinant; tags: N-terminal GST; dsDNA, one strand shown
# Sequence of ELF4 (Q99607 whole entry): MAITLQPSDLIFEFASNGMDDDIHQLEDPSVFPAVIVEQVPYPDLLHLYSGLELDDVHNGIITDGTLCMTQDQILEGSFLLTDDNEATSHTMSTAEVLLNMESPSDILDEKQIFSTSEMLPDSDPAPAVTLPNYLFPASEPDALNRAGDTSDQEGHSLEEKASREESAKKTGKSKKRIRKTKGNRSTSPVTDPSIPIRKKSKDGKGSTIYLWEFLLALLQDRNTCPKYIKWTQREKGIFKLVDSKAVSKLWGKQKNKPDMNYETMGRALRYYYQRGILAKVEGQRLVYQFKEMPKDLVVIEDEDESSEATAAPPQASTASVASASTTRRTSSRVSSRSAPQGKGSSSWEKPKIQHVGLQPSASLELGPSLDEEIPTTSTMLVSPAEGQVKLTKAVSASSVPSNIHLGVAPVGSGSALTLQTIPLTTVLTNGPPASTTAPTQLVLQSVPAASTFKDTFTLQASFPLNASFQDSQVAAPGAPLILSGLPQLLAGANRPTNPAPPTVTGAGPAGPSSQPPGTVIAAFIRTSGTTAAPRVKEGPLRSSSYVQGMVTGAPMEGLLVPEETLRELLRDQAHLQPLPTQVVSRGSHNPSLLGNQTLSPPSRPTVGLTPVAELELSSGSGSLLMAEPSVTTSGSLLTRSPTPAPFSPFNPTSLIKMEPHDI
# Summary of the method: as §1
# ELK4 = biological target: T9, ELK4 (Homo sapiens, UniProt P28324-2 1-405); details: protein: recombinant; tags: N-terminal GST; dsDNA, one strand shown
# T9 sequence: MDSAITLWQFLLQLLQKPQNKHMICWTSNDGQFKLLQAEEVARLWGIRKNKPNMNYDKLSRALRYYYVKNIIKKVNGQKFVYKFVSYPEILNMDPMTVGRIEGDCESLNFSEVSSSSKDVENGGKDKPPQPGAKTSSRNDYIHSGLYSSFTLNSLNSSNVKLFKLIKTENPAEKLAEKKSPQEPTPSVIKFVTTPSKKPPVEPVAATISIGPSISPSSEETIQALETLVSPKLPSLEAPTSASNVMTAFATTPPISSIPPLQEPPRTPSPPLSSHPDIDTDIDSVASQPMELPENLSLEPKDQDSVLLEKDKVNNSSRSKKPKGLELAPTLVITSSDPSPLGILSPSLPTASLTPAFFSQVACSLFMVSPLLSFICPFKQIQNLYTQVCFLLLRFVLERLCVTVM
# Summary of the method: as §1
# ETV2 = biological target: T10, ETV2 (Homo sapiens, UniProt O00321 1-342); details: protein: recombinant; tags: N-terminal GST; dsDNA, one strand shown
# T10 sequence: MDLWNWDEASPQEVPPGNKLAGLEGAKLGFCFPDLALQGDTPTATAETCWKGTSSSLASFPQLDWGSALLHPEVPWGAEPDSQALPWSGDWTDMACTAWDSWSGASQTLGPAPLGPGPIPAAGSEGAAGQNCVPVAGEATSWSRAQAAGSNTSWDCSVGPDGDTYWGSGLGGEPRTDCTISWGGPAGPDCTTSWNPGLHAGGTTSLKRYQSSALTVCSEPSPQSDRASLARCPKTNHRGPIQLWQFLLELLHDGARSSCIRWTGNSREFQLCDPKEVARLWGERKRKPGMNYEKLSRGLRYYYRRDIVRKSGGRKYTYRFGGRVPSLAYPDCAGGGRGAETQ
# Summary of the method: as §1
# ELF3 = biological target: T11, ELF3 (Homo sapiens, UniProt P78545 1-371); details: protein: recombinant; tags: N-terminal GST; dsDNA, one strand shown
# T11 sequence: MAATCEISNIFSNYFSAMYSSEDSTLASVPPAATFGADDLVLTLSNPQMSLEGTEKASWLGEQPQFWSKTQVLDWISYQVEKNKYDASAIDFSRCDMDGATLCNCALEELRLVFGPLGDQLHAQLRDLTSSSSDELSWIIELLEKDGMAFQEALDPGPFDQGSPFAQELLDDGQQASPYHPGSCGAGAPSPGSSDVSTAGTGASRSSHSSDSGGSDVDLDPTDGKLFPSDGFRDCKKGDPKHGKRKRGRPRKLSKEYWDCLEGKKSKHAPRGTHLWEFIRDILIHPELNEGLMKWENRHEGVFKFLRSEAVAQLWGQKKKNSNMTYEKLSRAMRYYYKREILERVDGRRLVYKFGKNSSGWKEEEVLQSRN
# Summary of the method: as §1
# CRX = CRX (Homo sapiens, UniProt O43186 1-299); details: protein: recombinant; tags: N-terminal GST; dsDNA, one strand shown
# Sequence of CRX (O43186 whole entry): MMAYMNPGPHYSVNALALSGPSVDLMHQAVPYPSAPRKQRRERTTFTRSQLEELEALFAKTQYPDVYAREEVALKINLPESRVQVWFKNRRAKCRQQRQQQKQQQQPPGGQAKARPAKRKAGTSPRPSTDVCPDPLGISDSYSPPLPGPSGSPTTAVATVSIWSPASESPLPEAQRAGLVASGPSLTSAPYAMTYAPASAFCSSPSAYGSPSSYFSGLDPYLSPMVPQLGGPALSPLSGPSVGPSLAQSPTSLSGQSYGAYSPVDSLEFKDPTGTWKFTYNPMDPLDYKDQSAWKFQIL
# Summary of the method: as §1
# ETV1 = ETV1 (Homo sapiens, UniProt P50549 1-477); details: protein: recombinant; tags: N-terminal GST; dsDNA, one strand shown
# Sequence of ETV1 (P50549 whole entry): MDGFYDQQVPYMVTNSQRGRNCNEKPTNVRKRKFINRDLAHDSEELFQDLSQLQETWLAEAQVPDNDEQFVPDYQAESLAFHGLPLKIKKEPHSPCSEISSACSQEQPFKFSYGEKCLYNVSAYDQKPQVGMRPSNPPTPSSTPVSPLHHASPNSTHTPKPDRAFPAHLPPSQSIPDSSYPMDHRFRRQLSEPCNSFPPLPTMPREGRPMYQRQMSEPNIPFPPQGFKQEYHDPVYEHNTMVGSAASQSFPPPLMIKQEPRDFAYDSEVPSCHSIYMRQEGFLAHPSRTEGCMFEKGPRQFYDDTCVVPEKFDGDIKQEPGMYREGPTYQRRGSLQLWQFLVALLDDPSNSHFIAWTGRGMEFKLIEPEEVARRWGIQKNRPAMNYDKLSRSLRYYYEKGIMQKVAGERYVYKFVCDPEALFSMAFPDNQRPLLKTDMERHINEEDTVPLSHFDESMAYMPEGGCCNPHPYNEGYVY
# Summary of the method: as §1
sequence,measurement,setting,value
TATACT,binding signal,FLI1,"1.25 fold enrichment (6-mer frequency, TF over GST control)"
same,binding signal,ELK1,"1.41 fold enrichment (6-mer frequency, TF over GST control)"
same,binding signal,GABPA,"1.43 fold enrichment (6-mer frequency, TF over GST control)"
same,binding signal,ERG,"1.29 fold enrichment (6-mer frequency, TF over GST control)"
same,binding signal,ELF1,"1.39 fold enrichment (6-mer frequency, TF over GST control)"
same,binding signal,EHF,"1.39 fold enrichment (6-mer frequency, TF over GST control)"
same,binding signal,SPI1,"1.35 fold enrichment (6-mer frequency, TF over GST control)"
same,binding signal,SPIB,"1.36 fold enrichment (6-mer frequency, TF over GST control)"
same,binding signal,ELK3,"1.43 fold enrichment (6-mer frequency, TF over GST control)"
same,binding signal,FEV,"1.29 fold enrichment (6-mer frequency, TF over GST control)"
same,binding signal,ETV5,"1.34 fold enrichment (6-mer frequency, TF over GST control)"
same,binding signal,HSF1,"1.4 fold enrichment (6-mer frequency, TF over GST control)"
same,binding signal,SPIC,"1.43 fold enrichment (6-mer frequency, TF over GST control)"
same,binding signal,ELF4,"1.31 fold enrichment (6-mer frequency, TF over GST control)"
same,binding signal,ELK4,"1.25 fold enrichment (6-mer frequency, TF over GST control)"
same,binding signal,ETV2,"1.31 fold enrichment (6-mer frequency, TF over GST control)"
same,binding signal,ELF3,"1.3 fold enrichment (6-mer frequency, TF over GST control)"
same,binding signal,CRX,"1.68 fold enrichment (6-mer frequency, TF over GST control)"
same,binding signal,ETV1,"1.34 fold enrichment (6-mer frequency, TF over GST control)"

# — publication PMC7862700, “An all-to-all approach to the identification of sequence-specific readers for epigenetic DNA modifications on cytosine”
